Cy5 interf NS3h = Cy5 fluorescence quenchers or enhancers, artefact control for HCV NS3 helicase inhibitor project, biochemical, ChemBridge library, Cy5 readout; fluorescence interference ratio at 100 µM; Cy5-dT15 DNA with NS3h, fluorescence interference; actives lie on both sides; signal over control mean, under 1 quenches; actives 6% (n = 16,000);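 active = compound fluorescence over control fluorescence at most 0.8, a quencher, or at least a set upper limit, an enhancer; inactive = ratio between 0.8 and the set upper limit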
HCV NS3h FP = HCV NS3 helicase inhibitors, primary screen, biochemical, fluorescence polarization, ChemBridge library | Hepatitis C virus NS3 helicase | NS3h Cy5-dT15 DNA binding | inhibition, % at 100 µM | actives 1.6% (n = 16,000) | AID 687043, 2013;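 active = inhibition above the average over every tested compound plus 3 SD, cut at about 40% in these data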
* marks the source's active call; other numbers are inactive results. Shown are actives, neighbours in structure and some others; about 6.9% of the full set was active somewhere.

SMILES	Cy5 interf NS3h	HCV NS3h FP
Cc1cccc(C(C)C)c1NC(=O)c1cc2ccccc2oc1=O	1.09	25.8
Cc1ccc(-c2nc3ccccn3c2NC(=O)c2ccc(Cl)cc2)cc1	0.898	12.9
CCCCOc1ccc(NC(=O)CCSc2nccn2C)cc1	0.69*	14.1
CC(=O)Oc1ccc(/C(C)=N\N2CCN(Cc3cccc4ccccc34)CC2)cc1	0.952	8.5
C=CCN=C1CC(C)(C)CC(=O)C1=C(O)CCC	1.07	-0.7
Cc1cc(Cl)c2cc(C(=O)O)ccc2n1	0.986	2.2
O=C(NCCCO)C(=O)Nc1ccc(F)cc1	1.15	2.9
COCCCn1c(O)c(C2=c3ccccc3=NC2=O)sc1=S	1	20.3
O=C(c1ccc(S(=O)(=O)N2CCCC2)cc1)N1CCN(c2ccccc2)CC1	0.912	4.1
COCCCNC(=O)C(=O)Nc1ccc(Cl)cc1	0.967	12.4
CCOc1ccc(NC(=O)c2ccccc2NC(=O)c2ccccc2Cl)cc1	1.03	8.3
CC(C)c1ccc(OCCOc2ncnc3ccccc23)cc1	1.06	6.0
CCOc1cc(/C=C2/SC(=S)N(C)C2=O)ccc1OCc1ccccc1Cl	1.2*	11.9
COc1ccc(C(=O)/C=C/Nc2ccc(Br)c(Cl)c2)cc1	1.01	1.3
O=c1oc(-c2ccc(Cl)cc2Cl)nc2ccccc12	1.15	7.3
CC(C)COc1ccc(C(=O)Nc2cccc3ccccc23)cc1	1.09	22.7
Cc1cccc(NC(=O)c2ccccc2NC(=O)/C=C\c2ccco2)c1C	0.931	4.6
Cc1ccccc1-n1c(C)cc(C=O)c1C	1.09	2.7
Cc1ccc(C=C2C(=O)N(C)C(=S)N(c3ccccc3)C2=O)s1	1.33*	19.9
COc1cccc(NC(=O)c2cc(-c3ccccc3)nc3ccccc23)c1	1.01	-0.7
CC1=NN(c2nc(-c3ccc(Br)cc3)cs2)C(=O)/C1=C\c1ccc2c(c1)OCO2	0.965	14.5
CCOC(=O)C1=C(O)/C(=C/c2ccc(Cl)cc2)SC1=Nc1ccc(C)cc1	0.814	-1.4
O=C(Nc1cc(-c2nc3ccccc3s2)ccc1Cl)c1cc(I)ccc1Cl	1.05	10.3
Cn1c(CC(O)(c2ccccc2)c2ccccc2)nc2ccccc21	1.06	11.9
Cc1ccc(C)c(OCCCCN2CCCC2)c1C	0.722*	-0.3
SMILES	Cy5 interf NS3h	HCV NS3h FP
CC1CC(O)N(c2ccccc2)C(=S)N1 (stereo not given)	0.774*	16.8
CCN(C(=O)c1ccc(C)c([N+](=O)[O-])c1)c1ccccc1C	1.03	7.0
CN(C1=NC(=O)/C(=C\C(Cl)=C\c2ccc([N+](=O)[O-])cc2)S1)c1ccc(O)cc1	0.405*	1.2
CCC(C(=O)Nc1ccc(C)c(C)c1)c1ccccc1 (stereo not given)	1	15.7
COc1ccc(/C=C2\C=C(c3ccc(Br)cc3)OC2=O)c(C)c1	1.06	-4.9
O=C(Nc1cccc2ccccc12)c1cc(Br)ccc1Cl	1.01	19.4
O=C(Nc1ccc2ccccc2c1)c1ccc(-c2cccc(Cl)c2)o1	0.942	5.2
COc1cc(/C=C2/SC(=S)N(C)C2=O)ccc1OCCSc1ccc(Cl)cc1	1.06	9.0
COc1ccc(NC(=O)CSc2nc3ccccc3[nH]2)c(OC)c1	0.706*	10.5
COc1ccc(C)cc1NC(=O)Cn1cnc2c1c(=O)n(C)c(=O)n2C	1.08	-18.7
CCOC(=O)C(C)P(=O)(c1ccccc1)c1ccccc1 (stereo not given)	1.05	3.9
Nc1nnnn1/N=C\c1ccc(OCc2ccccc2)cc1	1.06	-5.4
CCCCNC(=O)/C(=C\c1ccc(-c2cccc([N+](=O)[O-])c2)o1)NC(=O)c1ccccc1	1.04	7.2
COc1ccc(NC(=O)/C(=C/c2ccccc2Cl)NC(=O)c2ccc(C)cc2)cc1	1.17	-1.3
COc1ccc(/C=C2/C(C)=C(C#N)c3nc(N)c(C#N)c(C)c32)cc1Br	0.96	14.2
CCCOc1ccc(C(=O)Nc2cc(Cl)cc(Cl)c2)cc1	1	5.0
Cc1ccc(C(=O)N/C(=C/c2cccnc2)c2nc3ccccc3[nH]2)cc1	0.797*	-7.5
CCCOc1ccc(C(=O)Nc2ccccc2C(=O)OC)cc1	0.703*	13.3
Cn1cnc2cc(Nc3nnc(-c4ccccc4)c4ccccc34)ccc21	1.01	-3.5
CCCCOc1ccc(NC(=O)c2cccc(OC)c2)cc1	1.02	10.0
O=C(O)CSCc1cccc([N+](=O)[O-])c1	0.702*	5.0
Cc1ccc(CC2C(=O)N(c3ccc([N+](=O)[O-])cc3)C(=O)C2C)cc1 (stereo not given)	1.11	7.8
CC12CC3(C)CC(C)(C1)CC(C(=O)NCCO)(C2)C3	1.27*	13.8
O=C1NC(=S)N(c2ccc(F)cc2)C(=O)C1=Cc1ccc([N+](=O)[O-])s1	0.881	43.3*
O=C(/C=C/c1ccc([N+](=O)[O-])cc1)C1C(=O)c2ccccc2C1=O	1.06	4.2
SMILES	Cy5 interf NS3h	HCV NS3h FP
CCSc1nnc(NC(=O)c2ccc(Br)o2)s1	0.771*	9.6
COc1cc(/C=C2/SC(=S)N(CCC(=O)Nc3ccc(C(C)=O)cc3)C2=O)cc(OC)c1OC	0.634*	-27.7
Cc1nc2cc(-c3ccco3)[nH]n2c(=O)c1C	0.766*	8.7
CCC(C)NCC(O)Cn1c2ccc(Cl)cc2c2cc(Cl)ccc21 (stereo not given)	0.773*	5.4
Cc1ccccc1NC(=O)c1ccc(OCC(C)C)cc1	0.757*	12.4
O=C(Nc1cccnc1)N1CCOCC1	1	-10.4
COc1ccc(N2C(=O)C3C4C=CC(C5CC45)C3C2=O)c([N+](=O)[O-])c1 (stereo not given)	0.984	6.3
CCCC1C(c2ccccc2)NC(c2ccccc2)C(C)C1(O)CCC (stereo not given)	1.02	16.3
COc1ccc(C2NC(c3ccc(OC)cc3)C3CCCC2C3=O)cc1 (stereo not given)	1.02	5.8
C=CCN1C(=O)/C(=C/c2ccc(N(C)C)cc2)C(=O)NC1=S	1.21*	33.8
CC(=O)Nc1ccc(-n2c(C)cc(/C=C(\C#N)C(=O)Nc3ccccc3)c2C)cc1	0.963	9.7
CC(=O)C1(C)N(O)C(C)(C)C(c2ccc(Br)cc2)=[N+]1[O-] (stereo not given)	0.96	-4.5
COc1ccc(C(=O)CSc2nc3ccc([N+](=O)[O-])cc3[nH]2)cc1	0.662*	-4.3
O=C1c2ccccc2C(=O)N1CCc1nc2ccccc2c(=O)n1-c1nccs1	0.59*	16.1
O=[N+]([O-])c1c(NC2CC2)ncnc1NC1CC1	0.981	10.1
C=CCNC(=O)C(=O)NCCCOC	0.99	2.2
Cc1ccc(-n2nc(-c3ccccc3)c3c2C(=O)C=CC3=O)cc1	0.916	44.1*
